Hit rate of the full screen: of about 16,000 compounds, about 5,100 (32%) were called active. Another 25% or so got no clear call; they are omitted. The list shows a part of the results. Unmarked numbers belong to inactive results. Calls follow the shape of the dose curve; as a rule, active = well fitted curve in the direction sought with a large enough effect; inconclusive = small, poorly fitted or top-dose-only effect, or effect the other way; inactive = no such curve, though single readings can be large or run the other way.
biological target: Cytochrome P450 3A4 (Homo sapiens) (UniProt P08684); experiment: Cytochrome panel assay with activity outcomes; settings: recombinant CYP, pro-luciferin dealkylation, luminescence, p450-cyp3a4; series mostly up to 57.1 µM
Sequence (P08684 whole entry, looked up): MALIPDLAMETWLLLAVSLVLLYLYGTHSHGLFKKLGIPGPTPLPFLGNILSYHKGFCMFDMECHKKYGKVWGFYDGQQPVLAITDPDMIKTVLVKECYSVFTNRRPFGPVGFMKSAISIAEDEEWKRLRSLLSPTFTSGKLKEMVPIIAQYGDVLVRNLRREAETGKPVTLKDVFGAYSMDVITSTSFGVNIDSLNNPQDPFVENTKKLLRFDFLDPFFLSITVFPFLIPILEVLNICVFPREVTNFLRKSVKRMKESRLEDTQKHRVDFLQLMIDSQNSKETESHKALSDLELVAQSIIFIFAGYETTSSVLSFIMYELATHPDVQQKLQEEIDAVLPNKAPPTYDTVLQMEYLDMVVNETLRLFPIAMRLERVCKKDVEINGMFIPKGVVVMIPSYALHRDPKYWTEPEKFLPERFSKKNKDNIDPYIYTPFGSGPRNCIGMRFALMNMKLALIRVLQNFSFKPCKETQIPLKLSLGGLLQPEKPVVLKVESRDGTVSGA
% is scaled to controls: 0 for no effect and ±100 for the full control effect.

| Compound | AC50 | activity, negative = inhibition |
| --- | --- | --- |
| CC(O)(CS(=O)(=O)c1cccc(C(F)(F)F)c1)C(=O)Nc1ccc(C(F)(F)F)cc1 (stereo not drawn) | 1.41 µM (active) | – |
| O=c1cccc2n1CC1CNC[C@H]2C1 | – | inactive |
| C[N+]1(C)[C@@H]2CC[C@H]1CC(OC(=O)[C@@H](CO)c1ccccc1)C2 (stereo partly drawn) | – | inactive |
| CC(C)CN1CC2(CCN(C(=O)c3ccncc3)CC2)C1 | – | inactive |
| C=CCN1C(=O)c2ccccc2Sc2ccc(C(=O)N3CCC4(CC3)OCCO4)cc21 | 3.98 µM (active) | – |
| C[C@@H]1O[C@@H](O[C@H]2C[C@@H](O)[C@]3(CO)[C@@H]4[C@@H](O)C[C@]5(C)[C@H]([C@@H]6COC(=O)C6)CC[C@@]5(O)[C@H]4CC[C@@]3(O)C2)[C@H](O)[C@H](O)[C@@H]1O | – | inactive |
| N[C@@H](Cc1ccccc1)P(=O)(O)O | – | -2.63% [at 11.4 µM] |
| CC(C)(C)c1o[nH]c(=O)c1C[C@H](N)C(=O)O | – | inactive |
| COc1ccc(C(=O)NC2CC3CCCC(C2)N3CC(C)C)cc1OC (stereo not drawn) | – | inactive |
| CCCN(CCC)[C@@H]1CCc2cccc(O)c2C1 | – | inactive |
| CCOP(=O)(OCC)C(NC(C)=O)C(Cl)(Cl)Cl (stereo not drawn) | – | inactive |
| CN1[C@H]2CC(=O)C[C@@H]1[C@@H](O)C2 | – | inactive |
| O=C(O)/C=C\c1ccc[c]([Sb](=[O])([OH])[OH])c1 | – | -2.48% [at 11.4 µM] |
| C/C=C(\C)C(=O)O[C@@H]1C(C)=C2[C@H]([C@@H]1OC(=O)CCCCCCC)[C@@](C)(OC(C)=O)C[C@@H](OC(=O)CCC)[C@@]1(O)[C@H]2OC(=O)[C@]1(C)O | 3.98 µM (active) | – |
| CCOC(=O)c1ncn2c1CN(C)C(=O)c1cc(F)ccc1-2 | – | inactive |
| NCCc1c[nH]c2ccc(C(N)=O)cc12 | – | inactive |
| C[C@@]12CC(=O)[C@H]3[C@@H](CCC4=CC(=O)CC[C@]43C)[C@H]1CCC2=O | – | inactive |
| Clc1ccc(C(c2ccc(Cl)cc2)n2cc[n+](C[C@@H](OCc3ccc(Cl)cc3Cl)c3ccc(Cl)cc3Cl)c2)cc1 | 15.8 µM (active) | – |
| C=CCN1C(=O)NC(=O)/C(=C/c2cccn2C)C1=O | – | 8.88% [at 2.29 µM] |
| N[C@H](CP(=O)(O)O)C(=O)O | – | inactive |
| CS(=O)(=O)Nc1ccc(Cc2noc(-c3ccc4[nH]cc(CCN)c4c3)n2)cc1 | 15.8 µM (active) | – |
| NO | – | inactive |
| CCCCCC[C@H]1C(=O)O[C@H](C)[C@H](NC(=O)c2cccc(NC=O)c2O)C(=O)O[C@@H](C)[C@H]1OC(=O)CC(C)C | 5.01 µM (active) | – |
| COC(=O)[C@@H]1[C@@H]2C[C@H]3c4[nH]c5cc(OC)ccc5c4CCN3C[C@@H]2C[C@H](OC(=O)/C=C\c2cc(OC)c(OC)c(OC)c2)[C@H]1OC | – | -25.6% [at 25.6 µM] |
| C[N+]1(C)CCO[C@](O)(c2ccc(-c3ccc([C@]4(O)C[N+](C)(C)CCO4)cc3)cc2)C1 | – | inactive |

| Compound | AC50 | activity, negative = inhibition |
| --- | --- | --- |
| COCCCn1c(N)c(C(=O)Nc2sc3c(c2C(=O)OC)CCCC3)c2nc3ccccc3nc21 | 15.8 µM (active) | – |
| Oc1ccc2c3c1O[C@H]1c4c(c5ccccc5n4Cc4ccccc4)C[C@]4(O)[C@H](C2)N(CC2CC2)CC[C@@]314 | 10 µM (active) | – |
| Cc1ncsc1CCCl | – | inactive |
| O=C1C2CCN(CC2)C1(CO)CO | – | inactive |
| CCCN(C/C=C\I)[C@@H]1CCc2ccc(O)cc2C1 | – | inactive |
| Cc1ccccc1-c1cncnc1NCCc1cnc[nH]1 | 0.631 µM (active) | – |
| N[C@@H](CP(=O)(O)O)C(=O)O | – | -3.52% [at 11.4 µM] |
| COc1cc(/C=N/NC(=O)CN2CC(c3ccccc3)CC2=O)ccc1OC(=O)N(C)C (stereo not drawn) | – | inactive |
| O=C(Oc1ccccc1)N1CCC2(CCCN(C(c3ccccc3)c3ccccc3)C2)CC1 | – | inactive |
| COc1ccc(C[C@H]2c3cc(OC)c(OC)cc3CCN2C)cc1OC | – | -26.2% [at 25.6 µM] |
| CCC1C(=O)OCC1Cc1cncn1C (stereo not drawn) | 15.8 µM (active) | – |
| CCC1(CCSC(=N)N)C(=O)NC(=O)NC1=O | – | -21.7% [at 11.4 µM] |
| C/C=C1\C[C@H](C)[C@@](O)(CO)C(=O)OCC2=CCN3CC[C@@H](OC1=O)[C@@H]23 | – | inactive |
| CO[C@H]1C=C2CCN(C)[C@@H]2[C@@H]2c3cc4c(cc3C(=O)O[C@H]21)OCO4 | – | -22.2% [at 25.6 µM] |
| Cc1ncc([N+](=O)[O-])n1CCN=[N+]=[N-] | – | -15.3% [at 11.4 µM] |
| C=CCN1CCC2(C)c3cc(O)ccc3C[C@H]1[C@H]2C | – | inactive |
| CS(=N)(=O)CC[C@@H](N)C(=O)O (stereo partly drawn) | – | inactive |
| O=C(O)c1cc(N=Nc2ccc([As](=O)(O)O)cc2)ccc1O | – | 1.38% [at 11.4 µM] |
| Cc1ccc(C2(c3ccc(C)c(O)c3C)CCN(C)CC2)c(C)c1O | – | -1.39% [at 11.4 µM] |
| COC(=O)N1CCC2(CCCN(C)C2)CC1 | – | inactive |
| CN1CCCC2(CCN(C(=O)c3ccncc3)CC2)C1 | – | inactive |
| CN1CCN(C(=O)O[C@@H]2c3nccnc3C(=O)N2c2ccc(Cl)cn2)CC1 | – | inactive |
| CN(C)CCCc1c[nH]c2ccccc12 | – | -0.0212% [at 11.4 µM] |
| NCCc1ccc(S(=O)(=O)F)cc1 | – | inactive |
| CC(C)CN1CC[C@@]2(CCCN(C(=O)Oc3ccccc3)C2)C1 | 12.6 µM (active) | – |

| Compound | AC50 | activity, negative = inhibition |
| --- | --- | --- |
| CCC1(C)CC(=O)NC(=O)C1 | – | inactive |
| Cc1o[nH]c(=O)c1C[C@@H](N)C(=O)O | – | inactive |
| CN1CCC2(CC1)CCN(C(=O)Oc1ccccc1)CC2 | – | inactive |
| NC[C@@H](Cc1ccccc1)P(=O)(O)O | – | -4.81% [at 11.4 µM] |
| O=S(=O)(c1ccccc1)N1CCCCC1c1cccnc1 (stereo not drawn) | 2.24 µM (active) | – |
| O=C(Nc1cccc(F)c1)N1CC2(CCNCC2)C1 | – | inactive |
| CCCc1nc2ccccc2c(=O)n1-c1ccc(OC)cc1 | 15.8 µM (active) | – |
| CN1C(=O)CCS(=O)(=O)[C@@H]1c1ccc(Cl)cc1 | – | inactive |
| Cn1c(=O)c2[nH]cnc2n(C)c1=O.[CH2-][C@H](Cc1cccc2cc(C(=O)O)c(=O)oc12)OC.[Hg].[OH-] | – | 12.4% [at 11.4 µM] |
| CC1(C)[C@@H]2CC[C@]1(C)CN(CCC[N+](C)(C)C)C2 | – | 12.3% [at 11.4 µM] |
| Cc1ccc(NC(=[OH+])c2cc3ccccc3cc2O)c(C)c1.Cc1ccc(NC(=[OH+])c2cc3ccccc3cc2O)c(C)c1.[Ni] | – | -23% [at 11.4 µM] |
| CCCN1CC[C@@H]2c3cc(O)ccc3CC[C@H]21 | – | inactive |
| CCn1cc(C(=O)O)c(=O)c2cc3c(cc21)OCO3 | – | inactive |
| COC(=O)[C@@]1(Cc2ccc(F)cc2)[C@H]2c3cc(C(=O)N(C)C)[nH]c3C[C@H]2CN1C(=O)c1ccccc1 | 0.631 µM (active) | – |
| CC(C)COC(=O)OCN1C(=O)CN(CCN2CC(=O)N(COC(=O)OCC(C)C)C(=O)C2)CC1=O | 25.1 µM (active) | – |
| C[C@H](N)c1cccc(Cl)c1Cl | 25.1 µM (active) | – |
| O=C1C=CC(=O)c2c1ccc1c2ccc2ccccc21 | – | inactive |
| Nc1nc(N)c2nc(CNc3ccc(C(=O)N[C@H](CCC(=O)O)C(=O)O)cc3)cnc2n1 | – | inactive |
| O=C1c2ccccc2-c2cc([N+](=O)[O-])c([N+](=O)[O-])cc21 | 0.501 µM (active) | – |
| C[C@@H]1[C@@H]2Cc3ccc(O)cc3[C@@]1(C)CCN2CC1CC1 | – | inactive |
| C[C@@H]1Cc2cc3c(cc2C(c2ccc(N)cc2)=NN1)OCO3 | 2.51 µM (active) | – |
| COc1cc(-c2ccc(=O)[nH]n2)ccc1OC(F)F | – | inactive |
| Nc1ccc(CCN2CCN(c3cccc(C(F)(F)F)c3)CC2)cc1 | 7.94 µM (active) | – |
| CCN1C[C@]2(COC)CC[C@H](O)[C@@]34[C@@H]5C[C@H]6[C@@H](OC)[C@H]5[C@](O)(C[C@@H]6OC)[C@@](O)([C@@H](OC)[C@H]23)[C@@H]14 | – | inactive |
| Oc1ccc2c3c1O[C@H]1c4[nH]c5c(c4C[C@@]4(O)[C@@H](C2)N(CC2CC2)CC[C@]314)C[C@]1(O)[C@H]2Cc3ccc(O)c4c3[C@@]1(CCN2CC1CC1)[C@@H]5O4 | – | inactive |

| Compound | AC50 | activity, negative = inhibition |
| --- | --- | --- |
| CCN1C[C@]2(C)CC[C@@H](O)[C@]34[C@@H]5CC6[C@@H](OC)C[C@@](O)([C@H]5[C@@H]6O)[C@@H](C[C@@H]23)[C@H]14 | – | inactive |
| C[N+]1(C)[C@@H]2CC(OC(=O)[C@@H](CO)c3ccccc3)C[C@@H]1[C@H]1O[C@H]12 (stereo partly drawn) | – | 2.59% [at 11.4 µM] |
| NNC(=O)c1ccc(O)cc1 | 5.01 µM (active) | – |
| C[C@H]1CC[C@]2(OC1)O[C@@H]1C[C@@H]3[C@@H]4CC[C@H]5C[C@@H](O)CC[C@]5(C)[C@@H]4CC(=O)[C@@]3(C)[C@H]1[C@@H]2C | – | inactive |
| c1cncc(CNc2cc(-c3ccc4c(c3)OCO4)ncn2)c1 | 0.794 µM (active) | – |
| COc1cc(C(=O)OC2C[C@H]3CC[C@@H](C2)N3C)ccc1O (stereo partly drawn) | – | inactive |
| N=C1c2ccccc2CN1NC(=O)c1ccc(F)cc1 | – | inactive |
| COc1cc2c(cc1OC)[C@@H]1C(=O)c3ccc4c(c3O[C@@H]1CO2)C=CC(C)(C)O4 | 15.8 µM (active) | – |
| CC(C)[C@@]1(NC(=O)[C@@H]2C[C@H]3c4cccc5[nH]cc(c45)C[C@@H]3N(C)C2)O[C@]2(O)[C@H]3CCCN3C(=O)CN2C1=O | – | 24.7% [at 25.6 µM] |
| O=C(O)CC[N+](=O)[O-] | – | inactive |
| N[C@@]1(C(=O)O)CC[C@H](C(=O)O)C1 | – | inactive |
| CS(=O)(=O)O[C@H]1CN2CCC1CC2 | – | -6.57% [at 11.4 µM] |
| O=NN(Cc1ccc(Cl)cc1)[C@@H](C(=O)O)c1ccccc1 | – | -7.56% [at 11.4 µM] |
| CN(C)C(=O)Oc1ccc[n+](C)c1 | – | inactive |
| NC(N)=NCCC[C@H](N)C(=O)O | – | inactive |
| CC(C)(C)NC[C@@H](O)COc1cccc2[nH]c(C#N)cc12 | 25.1 µM (active) | – |
| O=C(NCP(=O)(O)O)c1cccnc1 | – | -14.3% [at 11.4 µM] |
| c1cc(CN2CCC3(CCNCC3)CC2)ccn1 | – | inactive |
| NC(=O)CI | 0.0631 µM (active) | – |
| NC(N)=Nc1ccc2[nH]c3c(c2c1)C[C@]1(O)[C@@H]2Cc4ccc(O)c5c4[C@]1(CCN2CC1CC1)[C@@H]3O5 | – | inactive |
| CCCCCCN=Cc1c(O)n(C)c(=O)n(C)c1=O | – | 16.4% [at 2.29 µM] |
| CC(C)(c1ccc(OC[C@@H]2CO2)cc1)c1ccc(OC[C@H]2CO2)cc1 | – | inactive |
| CN1CCc2nc3sc(C(=O)NC(C)(C)C)c(N)c3cc2C1 | – | -11.5% [at 2.29 µM] |

— PubChem BioAssay AID1851 (National Center for Advancing Translational Sciences (NCATS), 2009)
